# Data reported in PubChem BioAssay AID720706 (Broad Institute, 2013).
# Hit rate of the full screen: of about 350,000 compounds, about 5,500 (1.6%) were called active. The sample holds actives, similar compounds and a random draw of the others, so the mix is not that of the screen.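 Rule for the calls: active = significant combined selectivity score with lowered wild-type GFP, culture density cut under 30%, mutant RFP and density less affected; inactive = any of these conditions unmet.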
# Test: reduced GFP signal of wild-type E. coli, primary screen, bacterial rRNA inhibitor project, GFP/RFP fluorescence, OD600, single point (AID 720706)
# Settings: E. coli WT GFP vs humanized-ribosome RFP mutants, 24 h; GFP signal change (wild-type ribosome): stronger effect = lower value, DMSO median 0, no signal -100; OD600 change: measured here: OD600 growth, DMSO median 0, no signal -100; RFP signal change: measured here: RFP humanized mutant strains, DMSO median 0, no signal -100, concentration not given here
Structure (SMILES),GFP signal change (wild-type ribosome),OD600 change,RFP signal change
C/C=C/c1ccc2c(c1)O[C@H](CN(C)C(=O)Cc1ccncc1)[C@@H](C)CN([C@@H](C)CO)S2(=O)=O,-0.815% (inactive),-5.29%,0.444%
C[C@@H]1CN([C@H](C)CO)C(=O)c2cc(NS(C)(=O)=O)ccc2O[C@H]1CN(C)C(=O)Nc1cccc2ccccc12,2.55% (inactive),10.8%,2.43%
O=C(C[C@H]1CC[C@@H]2[C@H](COC[C@H](O)CN2S(=O)(=O)c2ccccc2)O1)N1CCOCC1,6.11% (inactive),11.2%,-4.33%
Cc1onc(-c2c(Cl)cccc2Cl)c1C(=O)NNC(=O)c1c(-c2c(Cl)cccc2Cl)noc1C,-35.2% (active),-26.9%,1.07%
COC(=O)[C@@H]1[C@@H](CO)[C@@H]2Cn3c(ccc(-c4ccccc4F)c3=O)[C@@H]2N1CC1CCOCC1,1.95% (inactive),-6.47%,6.87%
CC(C)C#Cc1ccc([C@H]2[C@@H](CO)N3CCCCN(C(=O)Nc4ccccc4)C[C@H]23)cc1,-26% (inactive),-29.6%,1.8%
Cc1ccc(C)c(NC(=O)c2ccc3nccnc3c2)c1,4.03% (inactive),7.77%,-0.371%
COc1ccc(CN(C)C[C@@H]2Oc3ccc(NC(=O)NC(C)C)cc3C(=O)N([C@@H](C)CO)C[C@H]2C)cc1,1.14% (inactive),10.5%,-0.455%
COc1ccccc1-c1cnc2c(c1)C(=O)N([C@@H](C)CO)C[C@H](C)[C@@H](CN(C)C(C)=O)O2,3.59% (inactive),4.33%,-1.79%
C[C@@H]1CN([C@@H](C)CO)C(=O)c2cccc(N(C)C)c2O[C@@H]1CN(C)S(C)(=O)=O,0.068% (inactive),11.7%,1.6%
COc1ccccc1OCCNc1cc(N2CCOCC2)ccc1[N+](=O)[O-],-27.3% (active),-18.1%,-0.933%
CC(C)NC(=O)N(C)C[C@H]1Oc2ccc(NS(C)(=O)=O)cc2C(=O)N(C)C[C@@H]1C,2.01% (inactive),2.51%,-2.3%
COCC(=O)N1CCC2(CC1)CN(Cc1ccccc1Cl)[C@H](CO)c1c2c2ccc(OC)cc2n1C,5.11% (inactive),-2.87%,0.0355%
C[C@@H]1CN([C@@H](C)CO)S(=O)(=O)c2ccc(Br)cc2O[C@@H]1CN(C)C(=O)C1CCCCC1,-5.25% (inactive),-9.29%,0.015%
Cc1ccc2cc(/C=N/Nc3ccc(C(=O)O)cc3)c(Cl)nc2c1,8.25% (inactive),-7.45%,2.99%
COc1ccc(S(=O)(=O)N2CCCCCC2)cc1C(=O)N(C)Cc1cccc(OC)c1OC,-11.5% (inactive),-16.8%,3.6%
Cc1cc(Nc2ccc(Br)cc2)nc2ccccc12,-50.8% (active),-41%,-13.6%
COc1ccc2c3c([nH]c2c1)[C@@H](CO)N(C(C)=O)CC31CCN(Cc2ccccc2Cl)CC1,-2.42% (inactive),-9.54%,4.49%
CCOc1ccccc1CNS(=O)(=O)c1cc(-c2cc(C)no2)ccc1C,-6.17% (inactive),-29.1%,-15.4%
O=C(C[C@H]1CC[C@H]2[C@@H](COC[C@@H](O)CN2S(=O)(=O)c2ccc(Cl)cc2)O1)NCCN1CCCCC1,0.039% (inactive),1.47%,-0.478%

Structure (SMILES),GFP signal change (wild-type ribosome),OD600 change,RFP signal change
O=C(NCc1nnc(SCC(=O)N2CCC(Cc3ccccc3)CC2)o1)c1ccco1,-22.9% (active),-18.5%,-1.19%
C[C@@H]1CN([C@@H](C)CO)S(=O)(=O)c2ccc(/C=C/c3ccccc3)cc2O[C@@H]1CN(C)C(=O)Nc1cc(F)ccc1F,-1.81% (inactive),7.09%,-0.095%
C=C1CCC(N(O)c2cc(C)on2)C(=C)CCC2C1CC2(C)C (configuration not stated),-20.5% (active),-3.66%,1.7%
CC(=O)c1cccc(NC(=O)C2CCN(C(=O)c3ccccc3Cl)CC2)c1,0.045% (inactive),1.11%,1.46%
O=C(NNS(=O)(=O)c1ccccc1)c1cnn(-c2ccc(Cl)cc2)c1C(F)(F)F,-40.1% (active),20.1%,3.85%
CC1(C(=O)O)CCC(C(=O)Nc2ccc(Cl)c(Cl)c2)C1(C)C (configuration not stated),-23.4% (active),-16.1%,-7.62%
COc1ccc(-c2ccc3c(c2)[C@H]2[C@H](CCN2C(=O)C2CCOCC2)[C@H](CO)N3C)cc1,-4.42% (inactive),-4.78%,-1.56%
COc1ccccc1NC(=O)N1C[C@@H]2[C@H](c3ccccc31)[C@H](CO)N2CC1CCOCC1,0.276% (inactive),-6.98%,0.913%
CCCN(C)C[C@H]1OCCCC[C@H](C)Oc2ccc(NS(=O)(=O)c3ccc(C)cc3)cc2C(=O)N([C@@H](C)CO)C[C@H]1C,-0.746% (inactive),-1.7%,-0.147%
C[C@H]1CCCCO[C@@H](CN(C)S(=O)(=O)c2ccc(Cl)cc2)[C@@H](C)CN([C@@H](C)CO)C(=O)c2cc(NS(=O)(=O)c3cn(C)cn3)ccc2O1,-1.49% (inactive),-13.7%,2.11%
COCC(=O)Nc1ccc2c(c1)C(=O)N(C)[C@H]1CC[C@@H](CC(=O)NCc3cccc(F)c3)O[C@H]1CO2,3.46% (inactive),6.34%,1.53%
O=C(c1cccs1)N(Cc1cc2ccccc2[nH]c1=O)CC1CCCO1 (configuration not stated),-0.275% (inactive),-2.27%,-1.32%
CC(=O)NC(c1ccccc1)c1nc(-c2cccc(C(C)C)c2)cs1 (configuration not stated),2.35% (inactive),-27.5%,4.32%
CC1CN(S(=O)(=O)c2ccc(C(=O)Nc3sccc3C(N)=O)cc2)CC(C)O1 (configuration not stated),-9.92% (inactive),0.73%,-4.68%
CO[C@H]1CN(C)C(=O)c2ccc(NC(=O)C3CC3)cc2OC[C@H](C)N(C(=O)CN2CCOCC2)C[C@@H]1C,2.07% (inactive),1.32%,-3.59%
O=S(=O)(NCCOc1cccc2cccnc12)c1ccc(F)cc1,-21.1% (active),-16%,1.43%
C/C=C/c1cnc2c(c1)C(=O)N([C@H](C)CO)C[C@H](C)[C@@H](CN(C)CC1CCOCC1)O2,7.65% (inactive),16.9%,-1.32%
COc1ccccc1OCCCC(=O)Nc1ccc2c(c1)OCCO2,-2.92% (inactive),-5.58%,-2.87%
CO[C@@H]1CN(C)C(=O)c2ccc(NC(C)=O)cc2OC[C@@H](C)N(CC2CC2)C[C@H]1C,2.26% (inactive),-1.92%,1.24%
